Compounds without any hit were thinned out: in the full panel of roughly 83,000, 20% have a hit.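 Values shown are percent growth following 48 h exposure of cells in 96-well plates to a single concentration of compound; below 10 was considered active.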 Calls of active or inactive are those of the source.
How the values were obtained:
Assay in all cases: NCI-60 one-dose screen, 48 h (100 = growth as untreated, 0 = no growth, -100 = all killed)
Details in all cases: 10 µM
DU-145 prostate = tested on: DU-145 prostate
K-562 leukemia = tested on: K-562 leukemia
MALME-3M melanoma = tested on: MALME-3M melanoma
MDA-MB-231 breast = tested on: MDA-MB-231 breast
SF-268 CNS = tested on: SF-268 CNS
SF-295 CNS = tested on: SF-295 CNS
SF-539 CNS = tested on: SF-539 CNS
UACC-257 melanoma = tested on: UACC-257 melanoma
M14 melanoma = tested on: M14 melanoma
HCT-15 colon = tested on: HCT-15 colon
HT29 colon = tested on: HT29 colon
SNB-75 CNS = tested on: SNB-75 CNS
SNB-19 CNS = tested on: SNB-19 CNS
U251 CNS = tested on: U251 CNS
PC-3 prostate = tested on: PC-3 prostate
SK-MEL-5 melanoma = tested on: SK-MEL-5 melanoma
UACC-62 melanoma = tested on: UACC-62 melanoma
LOX IMVI melanoma = tested on: LOX IMVI melanoma
SK-MEL-28 melanoma = tested on: SK-MEL-28 melanoma

Measured: growth

CC(=O)c1cc(C(=O)c2ccc3c(c2)NC(=O)CO3)n2ccc3ccccc3c12
active: MALME-3M melanoma -5.58%
inactive: DU-145 prostate 84.1% | K-562 leukemia 84.1% | MDA-MB-231 breast 29.9% | SF-268 CNS 79% | SF-295 CNS 98.9% | SF-539 CNS 31.9% | UACC-257 melanoma 86.1% | M14 melanoma 65.1% | HCT-15 colon 71.1% | HT29 colon 56.5% | SNB-75 CNS 114% | SNB-19 CNS 69.6% | U251 CNS 26.5% | PC-3 prostate 80.3% | SK-MEL-5 melanoma 57.6% | UACC-62 melanoma 94.7% | LOX IMVI melanoma 56.5% | SK-MEL-28 melanoma 88.4%

COc1ccc(/C=C/C(=O)c2ccc(S(=O)(=O)NCCNc3nc(Nc4ccc(F)cc4)nc(N(C)C)n3)cc2)cc1
inactive: DU-145 prostate 28.7% | K-562 leukemia 27.3% | MALME-3M melanoma 49.3% | MDA-MB-231 breast 29% | SF-268 CNS 25.8% | SF-295 CNS 23.3% | SF-539 CNS 41.7% | UACC-257 melanoma 47.9% | SNB-75 CNS 52.6% | SNB-19 CNS 36.1% | U251 CNS 20.8% | PC-3 prostate 15.7% | SK-MEL-5 melanoma 21.2% | UACC-62 melanoma 29.6% | SK-MEL-28 melanoma 31.6%
active: M14 melanoma 7.31% | HCT-15 colon 1.91% | HT29 colon -46.4% | LOX IMVI melanoma -55.4%

O=C(CSc1nnc(-c2c[nH]c3ccccc23)n1-c1ccccc1)c1ccccc1
active: SF-539 CNS 7.59%
inactive: DU-145 prostate 85.7% | K-562 leukemia 52.8% | MALME-3M melanoma 37.4% | MDA-MB-231 breast 27% | SF-268 CNS 31.7% | SF-295 CNS 72% | UACC-257 melanoma 103% | M14 melanoma 73.6% | HCT-15 colon 79.4% | HT29 colon 47.9% | SNB-75 CNS 100% | SNB-19 CNS 19.2% | U251 CNS 10.8% | PC-3 prostate 65.8% | SK-MEL-5 melanoma 90.7% | UACC-62 melanoma 73.4% | LOX IMVI melanoma 29.2% | SK-MEL-28 melanoma 100%

COc1ccccc1C(=O)NNC(=O)CSc1nc2c(c(=O)[nH]1)CCCC2
inactive: DU-145 prostate 104% | K-562 leukemia 100% | MALME-3M melanoma 95.6% | MDA-MB-231 breast 86.3% | SF-268 CNS 101% | SF-295 CNS 99.2% | SF-539 CNS 101% | UACC-257 melanoma 107% | M14 melanoma 101% | HCT-15 colon 110% | HT29 colon 113% | SNB-75 CNS 99.3% | SNB-19 CNS 101% | U251 CNS 104% | PC-3 prostate 83.4% | SK-MEL-5 melanoma 99.3% | UACC-62 melanoma 95.2% | LOX IMVI melanoma 96.9% | SK-MEL-28 melanoma 110%

COc1cc(/C=C/C(=O)c2ccc(NC(=O)CSc3nnc(-c4c[nH]c5ccccc45)n3-c3ccccc3)cc2)cc(OC)c1OC
active: LOX IMVI melanoma 4.61%
inactive: DU-145 prostate 79.6% | K-562 leukemia 28.6% | MALME-3M melanoma 95.2% | MDA-MB-231 breast 64.2% | SF-268 CNS 85.4% | SF-295 CNS 74.3% | SF-539 CNS 60.8% | UACC-257 melanoma 106% | M14 melanoma 81.1% | HCT-15 colon 23.5% | HT29 colon 51% | SNB-75 CNS 94.9% | SNB-19 CNS 68.9% | U251 CNS 18.7% | PC-3 prostate 65.6% | SK-MEL-5 melanoma 90.2% | UACC-62 melanoma 59.1% | SK-MEL-28 melanoma 104%

COC1=C[C@@]23CCC(=O)N2CCc2cc4c(cc2[C@H]3[C@H]1OC(=O)C(C)(C)O)OCO4
inactive: DU-145 prostate 108% | K-562 leukemia 107% | MALME-3M melanoma 102% | MDA-MB-231 breast 94.9% | SF-268 CNS 104% | SF-295 CNS 95.8% | SF-539 CNS 93.6% | UACC-257 melanoma 104% | M14 melanoma 102% | HCT-15 colon 97.5% | HT29 colon 106% | SNB-75 CNS 74.1% | SNB-19 CNS 94.1% | U251 CNS 104% | PC-3 prostate 92.1% | SK-MEL-5 melanoma 99.3% | UACC-62 melanoma 89.1% | LOX IMVI melanoma 96.6% | SK-MEL-28 melanoma 105%

COc1ccc2[nH]cc(/C=N/Nc3cccc(Cl)n3)c2c1
active: MDA-MB-231 breast 3.25%
inactive: DU-145 prostate 64.4% | K-562 leukemia 19.9% | MALME-3M melanoma 76.3% | SF-268 CNS 32.8% | SF-295 CNS 47.2% | SF-539 CNS 26.8% | UACC-257 melanoma 84.3% | M14 melanoma 49.5% | HCT-15 colon 29.6% | HT29 colon 60.6% | SNB-75 CNS 61.8% | SNB-19 CNS 61% | U251 CNS 57.5% | PC-3 prostate 35% | SK-MEL-5 melanoma 64% | UACC-62 melanoma 61.8% | LOX IMVI melanoma 28.8% | SK-MEL-28 melanoma 96.4%

COc1ccc(/C=C/C(=O)c2ccc(NC(=O)CN3C(=O)NC(C)(c4ccccc4)C3=O)cc2)cc1 (centres undefined)
inactive: DU-145 prostate 87.7% | K-562 leukemia 60.2% | MALME-3M melanoma 90.5% | MDA-MB-231 breast 87% | SF-268 CNS 67.3% | SF-295 CNS 76.1% | SF-539 CNS 80% | UACC-257 melanoma 92.4% | M14 melanoma 87.9% | HCT-15 colon 75.7% | HT29 colon 67.6% | SNB-75 CNS 96.8% | SNB-19 CNS 91.8% | U251 CNS 67.7% | PC-3 prostate 61.4% | SK-MEL-5 melanoma 60.1% | UACC-62 melanoma 50% | LOX IMVI melanoma 56.5% | SK-MEL-28 melanoma 93.8%

O=C(/C=C/Nc1ccc(F)cc1F)c1ccc2c(c1)Nc1ccccc1S2
inactive: DU-145 prostate 89.4% | K-562 leukemia 28.6% | MALME-3M melanoma 66.1% | MDA-MB-231 breast 77.5% | SF-268 CNS 82.2% | SF-295 CNS 65.3% | SF-539 CNS 62.4% | UACC-257 melanoma 88.2% | M14 melanoma 66.4% | HCT-15 colon 33.1% | HT29 colon 70.8% | SNB-75 CNS 124% | SNB-19 CNS 63.9% | U251 CNS 73% | PC-3 prostate 74.8% | SK-MEL-5 melanoma 76.1% | UACC-62 melanoma 48.8% | LOX IMVI melanoma 65.9% | SK-MEL-28 melanoma 79.2%

CN(C(=O)c1ccc(C(C)(C)C)cc1)c1sc2c(c1C#N)CCC(=O)C2
inactive: DU-145 prostate 80.7% | K-562 leukemia 11.7% | SF-268 CNS 18.5% | UACC-257 melanoma 97% | M14 melanoma 19.3% | HT29 colon 113% | SNB-75 CNS 98% | SK-MEL-28 melanoma 60.3%
active: MALME-3M melanoma -6.14% | MDA-MB-231 breast -74.4% | SF-295 CNS -0.987% | SF-539 CNS -86.1% | HCT-15 colon -68.6% | SNB-19 CNS 8.17% | U251 CNS -22.7% | PC-3 prostate 2.52% | SK-MEL-5 melanoma -69.7% | UACC-62 melanoma -43.7% | LOX IMVI melanoma -71.5%

O=c1[nH]c2ccc(Cl)cc2cc1CSc1ccc(Nc2nccc(-c3ccc4ccccc4c3)n2)cc1
inactive: DU-145 prostate 38.3% | K-562 leukemia 85.7% | MALME-3M melanoma 20% | MDA-MB-231 breast 55.2% | SF-268 CNS 68% | SF-295 CNS 111% | SF-539 CNS 94.1% | UACC-257 melanoma 112% | M14 melanoma 88.4% | HCT-15 colon 12.6% | HT29 colon 75.1% | SNB-75 CNS 107% | SNB-19 CNS 71.8% | U251 CNS 45.7% | PC-3 prostate 62.4% | SK-MEL-5 melanoma 98.4% | UACC-62 melanoma 106% | LOX IMVI melanoma 60.4% | SK-MEL-28 melanoma 90.8%

O=C(Cc1ccc2c(c1)CN(C1CCC(=O)NC1=O)C2=O)NCCc1ccccc1 (centres undefined)
inactive: DU-145 prostate 66.8% | K-562 leukemia 20.2% | SF-268 CNS 31.3% | SF-295 CNS 17% | SF-539 CNS 29.1% | UACC-257 melanoma 92.2% | HT29 colon 31.3% | SNB-19 CNS 15.6% | U251 CNS 67.8% | PC-3 prostate 11.9% | UACC-62 melanoma 53.7% | LOX IMVI melanoma 81.2% | SK-MEL-28 melanoma 37.4%
active: MALME-3M melanoma -59.7% | MDA-MB-231 breast -32.2% | M14 melanoma 7.92% | HCT-15 colon -0.692% | SNB-75 CNS 1.96% | SK-MEL-5 melanoma -54.2%

C/C(=C\c1ccc(O)cc1O)c1ccc2ccc(O)cc2[o+]1
inactive: DU-145 prostate 25.8% | K-562 leukemia 72.7% | MALME-3M melanoma 56.8% | MDA-MB-231 breast 39.6% | SF-268 CNS 116% | SF-295 CNS 80.6% | SF-539 CNS 72.4% | UACC-257 melanoma 84% | M14 melanoma 73.3% | HCT-15 colon 12.3% | HT29 colon 93.1% | SNB-75 CNS 98.1% | SNB-19 CNS 71% | U251 CNS 23.5% | PC-3 prostate 62.7% | SK-MEL-5 melanoma 76.3% | UACC-62 melanoma 59.5% | SK-MEL-28 melanoma 62.3%
active: LOX IMVI melanoma 2.95%

CCCCSc1nc(Nc2ccc(/C(C)=N/NC(N)=S)cc2)c(C#N)c(-c2ccc(F)cc2)n1
inactive: DU-145 prostate 41.5% | K-562 leukemia 71.9% | MALME-3M melanoma 33.9% | SF-268 CNS 90.1% | SF-295 CNS 28.5% | UACC-257 melanoma 78.6% | M14 melanoma 79% | HCT-15 colon 62.7% | HT29 colon 60.3% | SNB-75 CNS 53.5% | SNB-19 CNS 20.7% | PC-3 prostate 28.6% | SK-MEL-5 melanoma 75% | UACC-62 melanoma 49.3% | SK-MEL-28 melanoma 64%
active: MDA-MB-231 breast 3.28% | SF-539 CNS -13.5% | U251 CNS 7.7% | LOX IMVI melanoma 6.74%

COc1ccc(-c2cc(C(=O)N=Nc3c(O)[nH]c4ccc(Br)cc34)c3ccccc3n2)cc1
inactive: DU-145 prostate 19.9% | K-562 leukemia 10.2% | MALME-3M melanoma 45.9% | SF-268 CNS 64.4% | SF-295 CNS 35.3% | SF-539 CNS 31.7% | UACC-257 melanoma 102% | M14 melanoma 42.6% | SNB-75 CNS 108% | PC-3 prostate 23.1% | SK-MEL-5 melanoma 84.8% | UACC-62 melanoma 32.6% | SK-MEL-28 melanoma 65.9%
active: MDA-MB-231 breast -68.2% | HCT-15 colon -60.8% | HT29 colon -1.14% | SNB-19 CNS -3.47% | U251 CNS -67.7% | LOX IMVI melanoma -51.5%

N#Cc1c(NC(=O)c2ccc(C(F)(F)F)cc2)sc2c1CCC(=O)C2
inactive: DU-145 prostate 23.1%
active: K-562 leukemia 7.26% | MALME-3M melanoma -54.2% | MDA-MB-231 breast -84.4% | SF-268 CNS -37.6% | SF-295 CNS -95.3% | SF-539 CNS -89.2% | UACC-257 melanoma -71.1% | M14 melanoma -78.5% | HCT-15 colon -66.1% | HT29 colon 8.13% | SNB-75 CNS -44.9% | SNB-19 CNS -42.2% | U251 CNS -66.3% | PC-3 prostate -9.55% | SK-MEL-5 melanoma -97.7% | UACC-62 melanoma -82.7% | LOX IMVI melanoma -86.8% | SK-MEL-28 melanoma -88.2%
